Experimental findings from the antibiotic and cytotoxicity screens of Wong et al. (2023) are described below.

SMILES strings stand for the structures. About 1,500 (3.8%) of roughly 39,000 compounds were called active. Shown is part of a subset that was picked to be rich in actives.

The assay has as its system HSkMC (human skeletal muscle cells). The assay is described as follows: cytotoxicity call (relative viability < 0.9). The settings on record: 10 µM.
On to `C[C@@H]1CN([C@@H](C)CO)C(=O)Cc2cc(NC(=O)Nc3cccc4ccccc34)ccc2O[C@@H]1CN(C)Cc1ccncc1`, for which the cytotoxicity call is “inactive”.
Under `CO[C@H]1C[C@@H](O[C@@H]2/C(C)=C/C[C@@H]3C[C@@H](C[C@]4(CC[C@H](C)[C@@H](C5CCCCC5)O4)O3)OC(=O)[C@@H]3C=C(C)/C(=N/O)[C@H]4OC/C(=C\C=C\[C@@H]2C)[C@]43O)O[C@@H](C)[C@@H]1O` stands “inactive”; under `C[C@H]1CN([C@@H](C)CO)C(=O)Cc2cc(NC(=O)Nc3cccc(C(F)(F)F)c3)ccc2O[C@H]1CN(C)S(=O)(=O)c1ccc(Oc2ccccc2)cc1`, “inactive”; under `COc1ccc(S(=O)(=O)Nc2ccc3c(c2)C(=O)N([C@H](C)CO)C[C@H](C)[C@@H](CN(C)C(=O)NC(C)C)O3)cc1`, “inactive”.
Next, `C=CC[C@@H](CC(=O)N[C@@H](CO)Cc1ccccc1)C(=O)NC[C@@H](OC(=O)[C@@H](CC=C)Cc1ccc(F)cc1)c1ccccc1`: “inactive”.
As for `COc1ccc(NC(=O)N(C)C[C@@H]2Oc3ccc(NC(=O)Cn4cnnn4)cc3CC(=O)N([C@H](C)CO)C[C@H]2C)cc1`, the cytotoxicity call is “inactive”.
Next, `C[C@@H]1CN([C@H](C)CO)C(=O)c2cc(NS(=O)(=O)c3ccc(Cl)cc3)ccc2O[C@H]1CN(C)Cc1ccc(-c2ccccc2)cc1`: “active”; `CCC(=O)N1C[C@]2(CN(C2)S(=O)(=O)C)c2c(n(c3cc(ccc23)OC)C)[C@@H]1CO`: “inactive”; `C[C@@H]1CN([C@@H](C)CO)C(=O)c2cc(NC(=O)Nc3ccccc3)ccc2O[C@H]1CN(C)Cc1ccc(-c2ccccc2)cc1`: “inactive”.
Under `C[C@@H]1CCCCO[C@H](CN(C)C(=O)CCC(F)(F)F)[C@@H](C)CN([C@H](C)CO)C(=O)c2cc(NC(=O)c3ccccc3)ccc2O1` stands “inactive”; under `C[C@@H]1CCCCO[C@@H](CN(C)Cc2ccc(C(F)(F)F)cc2)[C@H](C)CN([C@H](C)CO)C(=O)c2cc(NS(=O)(=O)c3ccc(Cl)cc3)ccc2O1`, “active”.
Under `C[C@@H]1CN([C@@H](C)CO)C(=O)Cc2cc(NC(=O)C3CCCCC3)ccc2O[C@H]1CN(C)C(=O)Nc1ccc(C(F)(F)F)cc1` stands “inactive”; under `C[C@@H]1CN([C@@H](C)CO)C(=O)c2cc(NC(=O)Cn3cnnn3)ccc2O[C@@H]1CN(C)Cc1ccc(C(F)(F)F)cc1`, “inactive”.
Regarding `C/C=C(/C)C(=O)O[C@@H]1[C@H](OC(C)=O)[C@]2(CO)[C@H](O)C[C@]3(C)C(=CC[C@H]4[C@@]5(C)CC[C@H](O[C@@H]6O[C@H](C(=O)O)[C@@H](O[C@@H]7O[C@H](CO)[C@@H](O)[C@H](O)[C@H]7O)[C@H](O)[C@H]6O[C@@H]6O[C@H](CO)[C@@H](O)[C@H](O)[C@H]6O)[C@](C)(CO)[C@@H]5CC[C@]43C)[C@@H]2CC1(C)C`, the cytotoxicity call is “inactive”.
On to `COc1ccccc1C(=O)Nc1ccc2c(c1)C(=O)N(C)[C@@H]1CC[C@@H](CC(=O)NCc3ccc(Cl)c(Cl)c3)O[C@H]1CO2`, for which the cytotoxicity call is “active”.
Under `Cc1noc(C)c1NC(=O)N(C)C[C@@H]1OCCCC[C@H](C)Oc2ccc(NS(=O)(=O)c3ccc(F)cc3)cc2C(=O)N([C@H](C)CO)C[C@@H]1C` stands “inactive”.
Take `COc1ccc(S(=O)(=O)N(C)C[C@H]2Oc3c(NC(=O)c4cc(C)nn4C)cccc3C(=O)N([C@H](C)CO)C[C@@H]2C)cc1`: the cytotoxicity call was “inactive”.
Next, `C[C@@H]1CCCCO[C@H](CN(C)Cc2ccc(Cl)c(Cl)c2)[C@H](C)CN([C@@H](C)CO)C(=O)c2cc(NC(=O)C3CCCCC3)ccc2O1`: “inactive”.
For the compound `C[C@@H]1CCCCO[C@@H](CN(C)C(=O)Cc2ccccc2)[C@H](C)CN([C@@H](C)CO)C(=O)c2cc(NC(=O)CCC(F)(F)F)ccc2O1`, the cytotoxicity call is “inactive”.
For the compound `CO[C@@H]1CN(C)C(=O)c2ccc(NS(=O)(=O)CC(F)(F)F)cc2OC[C@@H](C)N(Cc2nccs2)C[C@@H]1C`, the cytotoxicity call was “inactive”.
Consider `CO[C@H]1O[C@H](CO)[C@@H](OC(=O)Nc2ccccc2-c2ccccc2)[C@H](OC(=O)Nc2ccc3c(c2)OCO3)[C@H]1OC(=O)Nc1ccc2c(c1)OCO2`, for which the cytotoxicity call was “inactive”.
Under `O=C(NO)c1cccnc1` stands “inactive”; under `C[C@@H]1CN([C@H](C)CO)C(=O)CCCn2cc(nn2)CO[C@H]1CN(C)S(=O)(=O)c1cn(C)cn1`, “inactive”; under `COC(=O)CCCCCCC(=O)Nc1ccc([C@H]2O[C@@H](CSc3nc(-c4ccccc4)c(-c4ccccc4)o3)C[C@H](c3ccc([N+](=O)[O-])cc3)O2)cc1`, “inactive”.
Under `O=C(Nc1cccc2cccnc12)[C@@H]1[C@H](c2ccc(I)cc2)CC(=O)N1C(=O)OCc1ccccc1` stands “inactive”.
For `c1cncc(-c2nc3ccc4ccccc4c3c3c2CCCC3)c1`, the cytotoxicity call is “inactive”.
Consider `C[C@H]1CN([C@@H](C)CO)C(=O)c2cc(NC(=O)Nc3ccc(C(F)(F)F)cc3)ccc2O[C@H]1CN(C)Cc1ccc(Cl)c(Cl)c1`, for which the cytotoxicity call was “active”.
Regarding `C[C@@H]1CN([C@H](C)CO)C(=O)c2cccc(NC(=O)C3CCOCC3)c2O[C@@H]1CN(C)S(=O)(=O)c1cccs1`, the cytotoxicity call is “inactive”.
Next, `C[C@@H]1CN([C@@H](C)CO)C(=O)c2cc(NC(=O)Nc3cccc4ccccc34)ccc2O[C@@H](C)CCCCO[C@H]1CN(C)CC1CC1`: “inactive”.
Consider `C[C@@H]1CN([C@@H](C)CO)C(=O)c2cc(NC(=O)Nc3ccc(C(F)(F)F)cc3)ccc2O[C@@H]1CN(C)Cc1ccc(Oc2ccccc2)cc1`, for which the cytotoxicity call was “active”.
Under `CCS(=O)(=O)Nc1ccc2c(c1)C(=O)N(C)[C@H]1CC[C@@H](CC(=O)N[C@H]3CCN(Cc4ccccc4)C3)O[C@@H]1CO2` stands “inactive”.
Next, `COc1ccc(O)cn1`: “inactive”.
Under `C[C@@H]1CCCCO[C@@H](CN(C)C(=O)C2CCCCC2)[C@@H](C)CN([C@H](C)CO)C(=O)c2cc(NC(=O)Nc3cccc4ccccc34)ccc2O1` stands “inactive”.
As for `COc1nc(=NC(=O)NS(=O)(=O)Nc2cccc3cccnc23)nc(OC)[nH]1`, the cytotoxicity call is “active”.
Next, `Cc1ccc(S(=O)(=O)Nc2ccc3c(c2)C(=O)N([C@H](C)CO)C[C@@H](C)[C@@H](CN(C)Cc2ccc(Oc4ccccc4)cc2)O3)cc1`: “active”; `C[C@H]1CCCCO[C@H](CN(C)S(=O)(=O)c2cccs2)[C@@H](C)CN([C@@H](C)CO)C(=O)c2cc(NC(=O)Nc3cccc4ccccc34)ccc2O1`: “inactive”.
Consider `C[C@H]1CN([C@@H](C)CO)C(=O)c2cc(C#CC3(O)CCCC3)cnc2O[C@H]1CN(C)C(=O)C1CCCCC1`, for which the cytotoxicity call is “inactive”.
Regarding `NC1CCN(C(=O)N2CCCC2)CC1`, the cytotoxicity call is “inactive”.
Under `CC1CCC2(C)C(C=O)=CCCC2C1(C)CC1OC(O)C(=O)C12CO2` (configuration not stated) stands “inactive”.
Take `NC(=O)[C@H]1[C@@H]2C(=O)O[C@@H](c3ccccc3)[C@@H](c3ccccc3)N2[C@@H](c2ccccc2OCCO)[C@]12C(=O)Nc1ccc(C#CC3=CCCCC3)cc12`: the cytotoxicity call is “active”.
Under `CCSc1cccc2cccnc12` stands “inactive”.
Under `C[C@@H]1CCCCO[C@H](CN(C)C(=O)CCC(F)(F)F)[C@H](C)CN([C@@H](C)CO)C(=O)c2cc(NS(=O)(=O)c3cccs3)ccc2O1` stands “inactive”; under `CN(C)CC#Cc1ccc([C@H]2[C@@H](CO)N3CCCCN(C(=O)CN(C)C)C[C@@H]23)cc1`, “inactive”; under `C[C@@H]1CN([C@@H](C)CO)C(=O)c2cc(NS(=O)(=O)c3ccc(Cl)cc3)ccc2O[C@@H](C)CCCCO[C@H]1CN(C)C(=O)c1ccncc1`, “inactive”.
Under `CO[C@H]1CN(C)C(=O)c2ccc(NS(=O)(=O)CC(F)(F)F)cc2OC[C@@H](C)N(C(=O)NC(C)C)C[C@@H]1C` stands “inactive”.
For the compound `C[C@@H]1CN([C@@H](C)CO)C(=O)c2cccc(NC(=O)Nc3ccc(C(F)(F)F)cc3)c2O[C@H]1CN(C)C(=O)Nc1cccc2ccccc12`, the cytotoxicity call was “inactive”.
Under `CN1CCC(=C2c3ccccc3Sc3ccccc32)CC1.O=C(O)C=CC(=O)O` stands “inactive”; under `C[C@H]1CN([C@@H](C)CO)S(=O)(=O)c2ccc(C#Cc3cccc(F)c3)cc2O[C@@H]1CN(C)S(=O)(=O)c1cn(C)cn1`, “inactive”; under `C[C@H]1CN([C@@H](C)CO)C(=O)Cc2cc(NS(=O)(=O)c3cn(C)cn3)ccc2O[C@H]1CN(C)Cc1ccccc1`, “inactive”.
Under `CN(C)C(=O)C1CCN(S(C)(=O)=O)CC1` stands “inactive”; under `CO[C@H]1O[C@H](CO)[C@@H](OC(=O)Nc2cccc(F)c2)[C@H](OC(=O)Nc2ccccc2-c2ccccc2)[C@H]1OC(=O)Nc1ccccc1-c1ccccc1`, “active”; under `C[C@@H]1CCCCO[C@@H](CN(C)C(=O)Nc2ccc(C(F)(F)F)cc2)[C@H](C)CN([C@H](C)CO)C(=O)c2cc(NS(=O)(=O)c3ccc(Cl)cc3)ccc2O1`, “active”.
Under `COc1cc(N2CCC(O)CC2)ccc1Nc1cc(Nc2ccccc2S(=O)(=O)C(C)C)c2cc[nH]c2n1` stands “inactive”; under `Cc1noc(C)c1NC(=O)N(C)C[C@@H]1Oc2ccc(NC(=O)NC(C)C)cc2CC(=O)N([C@H](C)CO)C[C@H]1C`, “inactive”.
Regarding `C[C@H]1CN([C@@H](C)CO)C(=O)c2cc(NC(=O)Nc3ccc(C(F)(F)F)cc3)ccc2O[C@@H]1CN(C)Cc1ccc(C(F)(F)F)cc1`, the cytotoxicity call was “active”.
Next, `Cc1ccc(S(=O)(=O)Nc2ccc3c(c2)CC(=O)N([C@H](C)CO)C[C@H](C)[C@H](CN(C)C(=O)Nc2cccc4ccccc24)O3)cc1`: “inactive”; `CC(C)NC(=O)Nc1cccc2c1O[C@H](CN(C)Cc1ccc(-c3ccccc3)cc1)[C@H](C)CN([C@@H](C)CO)C2=O`: “inactive”.
On to `Cc1cc(C(=O)Nc2cccc3c2O[C@H](CN(C)C(=O)Nc2c(C)noc2C)[C@H](C)CN([C@@H](C)CO)C3=O)n(C)n1`, for which the cytotoxicity call is “inactive”.
Under `CC(=O)N1CCc2nc(C(N)=O)sc2CC1` stands “inactive”; under `CCC[C@@H](O)C#Cc1cnc2c(c1)C(=O)N([C@H](C)CO)C[C@H](C)[C@H](CN(C)S(C)(=O)=O)O2`, “inactive”.
Next, `C[C@@H]1CN([C@H](C)CO)C(=O)Cc2cc(NC(=O)Nc3cccc4ccccc34)ccc2O[C@@H]1CN(C)Cc1ccncc1`: “inactive”.
Take `COC(=O)C(Cc1ccccc1)NC(=O)C(N)CC(=O)O` (configuration not stated): the cytotoxicity call is “inactive”.
